Structures are written as SMILES. Screen size: about 96,000 compounds; about 100 (0.1%) were called active.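 How the source made its calls: active means activation at 2 µM above a set limit, the mean plus 5 SD (cut at about 37% in these data); inactive means the rest.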 Shown is part of a subset that was picked to be rich in actives.

This test deals with Tyrosine-protein phosphatase non-receptor type 22 (Homo sapiens) (UniProt Q9Y2R2). As to the kind of experiment: enhancers of human PTPN22 catalytic activity – biochemical, DiFMUP fluorescence, 2 µM, primary screen (AID 697). The following applies: recombinant LYP, at 2 µM, hits give high values, 0 = plate median, 100 = signal doubled.
Tyrosine-protein phosphatase non-receptor type 22 (Homo sapiens), sequence (Q9Y2R2 whole entry, looked up): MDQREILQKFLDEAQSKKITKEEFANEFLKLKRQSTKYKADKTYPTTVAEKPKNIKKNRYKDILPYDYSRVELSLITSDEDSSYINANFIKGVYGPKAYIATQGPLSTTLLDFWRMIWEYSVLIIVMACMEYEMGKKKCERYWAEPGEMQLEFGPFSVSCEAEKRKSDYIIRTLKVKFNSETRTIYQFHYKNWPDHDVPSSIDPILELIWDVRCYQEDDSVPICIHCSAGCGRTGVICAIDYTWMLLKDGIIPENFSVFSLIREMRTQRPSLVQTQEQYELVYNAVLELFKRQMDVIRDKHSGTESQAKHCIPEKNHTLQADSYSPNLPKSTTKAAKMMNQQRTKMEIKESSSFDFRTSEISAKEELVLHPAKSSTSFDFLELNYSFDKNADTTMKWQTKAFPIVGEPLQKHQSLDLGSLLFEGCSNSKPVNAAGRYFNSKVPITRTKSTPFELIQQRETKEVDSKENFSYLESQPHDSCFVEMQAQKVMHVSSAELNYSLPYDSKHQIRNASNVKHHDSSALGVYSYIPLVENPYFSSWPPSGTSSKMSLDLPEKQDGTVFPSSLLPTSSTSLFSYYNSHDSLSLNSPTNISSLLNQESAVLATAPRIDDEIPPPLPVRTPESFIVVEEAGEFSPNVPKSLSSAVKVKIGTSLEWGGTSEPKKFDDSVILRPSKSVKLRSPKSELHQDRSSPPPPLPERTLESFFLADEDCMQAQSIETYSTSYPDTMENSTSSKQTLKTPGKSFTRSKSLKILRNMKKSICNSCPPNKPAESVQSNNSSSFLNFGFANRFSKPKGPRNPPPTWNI
Take `CCN(CC)C(=O)CSc1nc2ccccc2o1`: the activation was 8.6% (inactive).
As for `N#CCSc1nc2ccc(N3CCOCC3)cc2c(=O)n1CCc1ccccc1`, the figure is 3.3% (inactive); as for `Cc1ccccc1NC(=O)c1cc(S(=O)(=O)N2CCOCC2)cs1`, 38% (active); as for `COC(=O)CSc1nc2c(c(C3CC=CCC3)c1C#N)CCC2` (stereo unspecified), -5.9% (inactive).
To `CCN(CC)C(=O)CC1(c2ccccc2OC)CCOC(C(C)C)C1` (stereo unspecified) belongs 4.3% (inactive).
As for `CC(C)C(=O)Nc1nnc(Sc2ccc(N(C)C)cc2)s1`, the figure is -2.7% (inactive); as for `COC(=O)c1ccccc1NC(=O)Cc1ccccc1OC`, -0.7% (inactive); as for `CN(C)c1ccc(/C=C2\NC(=S)N(Cc3ccccc3)C2=O)cc1`, -19.7% (inactive).
Consider `COc1ccccc1CNS(=O)(=O)c1ccc(C)cc1`, for which the activation was -13.5% (inactive).
To `CC1=CC(=O)C=CC1(C)C(Cl)(Cl)Cl` (stereo unspecified) belongs 3.7% (inactive); to `Cc1noc(C)c1C(=O)N1CCOCC1`, 33% (inactive).
Consider `O=C(NC1CCCCC1)c1ccc(CNc2c(N3CCOCC3)c(=O)c2=O)cc1`, for which the activation was 10.2% (inactive).
For the compound `CCOc1ccc(-c2nc(C)sc2CC(=O)O)cc1`, the activation is 14.3% (inactive).
As for `FC(F)(F)c1cc(C(F)(F)F)c2ccc(N3CCN(c4ccccc4)CC3)nc2n1`, the figure is 2.8% (inactive); as for `CCn1c(C)nc2c1C(=O)c1ccccc1C2=O`, -0.9% (inactive).
To `CCn1c(/C=C/c2ccc([N+](=O)[O-])o2)nc2ccccc2c1=O` belongs -10.9% (inactive); to `N#Cc1ccsc1NC(=O)CN1CCCCC1`, 5.2% (inactive); to `COc1ccc(NC(=O)C2C3C=CC(C3)C2C(=O)NCc2ccccn2)c(OC)c1` (stereo unspecified), -5% (inactive).
On to `O=C(CCCn1c(SCC(=O)c2ccccc2)nc2ccccc2c1=O)NCC1CCCO1` (stereo unspecified), for which the activation is -4.2% (inactive).
To `Cc1cc(-c2cccs2)nc(-n2cccc2)n1` belongs 3.4% (inactive); to `CC(=O)N/C(=C/c1ccc(Cl)cc1)C(=O)NCCc1c[nH]c2ccccc12`, -3% (inactive); to `CC(=O)C1=C(C)NC(C)=C(C(C)=O)C1c1cn(-c2ccccc2)nc1-c1cccs1`, -3.9% (inactive).
As for `COc1ccc(OC)c(-n2nnnc2SCC(=O)Nc2cc(C)ccc2OC)c1`, the figure is 2.6% (inactive); as for `CCCCNS(=O)(=O)c1ccc(S(=O)(=O)n2cnc3ccccc32)cc1`, -10.5% (inactive); as for `O=C(NC1CCC(O)CC1)c1ccc(S(=O)(=O)NCc2ccco2)cc1` (stereo unspecified), 8.1% (inactive).
To `COc1cc(C(=S)N2CCOCC2)cc(OC)c1OC(=O)c1cc([N+](=O)[O-])c(C)c([N+](=O)[O-])c1` belongs 7% (inactive); to `O=C(Oc1ccccc1C(=S)N1CCCCC1)c1cc([N+](=O)[O-])cc([N+](=O)[O-])c1`, -4.4% (inactive); to `O=C(NC1CC1)c1ccc2c(c1)NC(=O)c1ccccc1S2`, 3.4% (inactive).
`Cc1ccc2[nH]c3c(=O)n(Cc4ccccn4)cnc3c2c1`: the activation was -0.9% (inactive).
As for `CCOC(=O)C1=C(c2ccccc2)N=C2SCC(=O)N2C1c1ccc(O)c(OC)c1` (stereo unspecified), the figure is 6.1% (inactive).
To `CCn1c(O)c2ccc(C(=O)N=NC(=O)c3cccnc3)cc2c1O` belongs 0.7% (inactive).
As for `Cc1nc(NC2=NC(C(=O)Nc3ccc(Cl)cc3)CC(=O)N2)nc2ccccc12` (stereo unspecified), the figure is -2.8% (inactive).
Consider `COc1cccc(CNCCc2c[nH]c3ccccc23)c1OCc1ccccc1F`, for which the activation was 10.4% (inactive).
As for `OC(COc1ccc2ccccc2c1)Cn1cncn1` (stereo unspecified), the figure is -5.7% (inactive); as for `Cc1sc(NC(=O)C2C3CCC(O3)C2C(=O)O)c(C(=O)OC(C)C)c1-c1ccc(Cl)cc1` (stereo unspecified), -4.2% (inactive); as for `FC(F)(F)c1nc2ccccc2nc1N/N=C/c1ccc(Cl)cc1`, 5.5% (inactive).
As for `Cc1ccc(NC(=O)CN2CCc3ccccc3C2)cc1`, the figure is -4.9% (inactive).
As for `CN(C)C(=O)c1cc(Br)ccc1Cl`, the figure is -3.6% (inactive); as for `CCSc1nnc(-c2cc3c(s2)-c2ccccc2CC3)o1`, -3.7% (inactive).
For the compound `Cc1cc(C)c2c(-n3cccc3)c(C(=O)NNS(=O)(=O)c3ccc(F)cc3)sc2n1`, the activation is -0.7% (inactive).
To `COc1ccc(OC(C)C(=O)Nc2cccnc2)cc1` (stereo unspecified) belongs 6.9% (inactive); to `COc1cccc(C(=O)Nc2ccc(NC(=O)c3ccco3)cn2)c1`, 6.7% (inactive); to `CCCCNC(=O)c1onc(CSc2cccc(OC)c2)c1C(=O)O`, 4.5% (inactive).
For the compound `O=C(COc1ccc2c(C(F)(F)F)cc(=O)oc2c1)Nc1ccc2c(c1)OCCO2`, the activation is -12.8% (inactive).
As for `COc1cc(C)c(C(C)C)cc1S(=O)(=O)n1ccnc1`, the figure is 9.7% (inactive); as for `Cc1ccc(NS(=O)(=O)c2c(C)[nH]c(=O)[nH]c2=O)cc1C`, 0.8% (inactive).

These data come from PubChem BioAssay AID697 (Columbia University Molecular Screening Center, 2007).
